This is an account of results in PubChem BioAssay AID1321 (The Scripps Research Institute Molecular Screening Center, 2008).

In all, about 220,000 compounds went through this assay and about 2,600 (1.2%) were called active. What follows is part of a selection rich in actives, with near analogues and random picks from the rest. Unmarked numbers belong to inactive results.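 Rule for the calls: active = activation above the mean of all tested compounds plus 3 SD, set per screening run (cut at about 8.8% in these data); inactive = the rest.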

The assay deals with Wee1-like protein kinase (Homo sapiens) (UniProt P30291). The assay can be described thus: Wee1 degradation inhibitors, primary screen, cell-based, HeLa, Wee1K328M-luciferase, luminescence (AID 1321).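 Note: cells exposed to compound for 20 h before luminescence read; 0% = DMSO alone and 100% = MG132 at 30 µM.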 To be noted: HeLa Luc-Wee1K328M stability, at 5 µM, active compounds read high, 100% = proteasome inhibitor MG132 effect.
On to `O=C(Nc1nc2ccccc2s1)c1ccc2c(c1)OCO2`, for which the reporter increase was -1.51%. As for `Cc1ccsc1/C=N/Nc1ccc(Cl)nn1`, the figure is 1.78%; as for `Cc1nc(-c2nnc(SCC(=O)Nc3cc(C(F)(F)F)cc(C(F)(F)F)c3)n2C)cs1`, 2.29%.

Regarding `Cc1ccc(-c2nc3ccccc3[nH]2)cc1N`, the reporter increase was 0.78%. As to `CCOC(=O)COc1nc(C)cc(C(F)(F)F)c1C#N`, the reporter increase was 8.86% (active). As for `CC(CNS(=O)(=O)c1ccc(Br)cc1)CN(C)C` (stereo not drawn), the figure is -0.62%.

Take `O=c1[nH]c(SCc2cccc(F)c2)nc2ccccc12`: the reporter increase is -1.83%. As for `O=C(N/N=C/c1ccco1)c1ccc(C(=O)N/N=C/c2ccco2)o1`, the figure is -0.09%; as for `Cc1cccc(N(C(=O)Cc2cccs2)C(C(=O)NC2CCCC2)c2ccsc2)c1` (stereo not drawn), -1.49%; as for `O=C(Nc1ccccc1)Nc1nc2ccccc2s1`, 12.1% (active).

Consider `CCCCC(CC)CNC(=O)CCCCn1c(=O)[nH]c2ccsc2c1=O` (stereo not drawn), for which the reporter increase was 20% (active). The value for `Cc1ccccc1N(C(=O)Cc1cccs1)C(C(=O)NC1CCCCC1)c1cn(C)nc1C` (stereo not drawn) was 12.1% (active); that for `CN(C)c1ccnc(Nc2ccc(F)cc2)c1C#N` was 4.88%; that for `CN(C)S(=O)(=O)c1cccc(NC(=S)N/N=C/C(=O)c2ccccc2)c1` was -1.91%.

With `COc1ccc(CCN2C(=O)CC(N3CCC(C(N)=O)CC3)C2=O)cc1OC` (stereo not drawn), the reporter increase is -3%. The value for `Cc1cccc(C(=O)c2cccc(C)c2)c1` was -0.47%; that for `N/C(=N\S(=O)(=O)c1cc(C(F)(F)F)cc(C(F)(F)F)c1)c1cccs1` was -2.49%. As for `Cc1ccc(C)c(NC(=S)NNC(=O)c2csc(C)c2)c1`, the figure is 1.58%. Take `CCOP(=O)(OCC)C(Nc1ccc([N+](=O)[O-])cc1)c1ccc(Cl)cc1` (stereo not drawn): the reporter increase is 0.66%. The value for `Cc1[nH][nH]c(=O)c1N=Nc1ccccc1` was 3.8%; that for `COc1ccccc1-n1cn[nH]c1=S` was -1.47%; that for `COC(=O)c1cccc([N+](=O)[O-])c1CS(=O)(=O)c1ccc(C)cc1` was 1.24%. As for `COc1ccc(NC(=O)C2CCC(CNc3c(N4CCCCC4)c(=O)c3=O)CC2)c(OC)c1` (stereo not drawn), the figure is 1.06%. In the case of `CCOC(=O)c1cc(Sc2ccccc2N)cc(C(=O)OCC)n1`, the reporter increase was -2.91%. For `Cc1ccc(N=C2NC(=O)c3cccc([N+](=O)[O-])c32)cc1`, the reporter increase was 8.82% (active). The value for `CS/C(=C\C(=O)c1ccco1)Nc1ccccc1Cl` was 6.17%; that for `NC1=NC(=O)C(Cc2cccc(Cl)c2)S1` (stereo not drawn) was -3.99%. The value for `Cc1cccc(N(C)C(=O)c2cc3c(=O)[nH]c4ccc(C)cc4c3s2)c1` was 0.97%; that for `CC(C)=NN1C(=O)c2ccccc2NC1(C)C` was 2.65%; that for `COCC(C)OC(=O)c1c(N)n(CCCN2CCOCC2)c2nc3ccccc3nc12` (stereo not drawn) was -0.94%. As for `COc1cccc(-c2nnc(SCCOc3ccc4c(C)cc(=O)oc4c3)o2)c1`, the figure is 9.51% (active); as for `CSc1nnc(-c2ccc(C(F)(F)F)cn2)o1`, -1.5%; as for `Cc1ccc(NC(=O)CCN2CCc3ccccc3C2)cc1`, 0.24%.

As for `CCC(=O)Nc1ccc(C(=O)Nc2cccc(OC)c2)cc1`, the reporter increase was 0.16%. The value for `Cc1cccc(/C(N)=N/OC(=O)c2ccccc2Cl)c1` was 11.3% (active); that for `O=C(Nc1ccc2c(c1)OCCO2)c1ccoc1` was 2.96%.

Regarding `COC(=O)CN(C(=S)Nc1ccc(Cl)cc1)C1CC(=O)N(c2ccc(OC)cc2)C1=O` (stereo not drawn), the reporter increase is 0.7%. Consider `COc1ccc2nc(Nc3nc4ccc(NC(C)=O)cc4s3)sc2c1`, for which the reporter increase is 10.4% (active). The value for `CC(C)N(C(=O)c1ccc(-c2ccccc2F)cc1)C(C)C` was 1.6%; that for `Cc1nn(-c2ccccc2)c(=O)c2noc(C)c12` was 3.18%. The value for `COc1ccc(-c2csc(Nc3ccccn3)n2)cc1` was 0.98%; that for `Cn1nnnc1SCC(=O)N1CCN(Cc2ccccc2)CC1` was 1.62%. As for `COc1ccc(N=Nc2ccc(O)c(P(=O)(c3ccccc3)c3ccccc3)c2)cc1`, the figure is 2.24%.

Take `OCCNc1nc2ccccc2n1-c1ncnc2sc3c(c12)CCC3`: the reporter increase is 13.6% (active).

`CC(C)CNC(=O)CC(NCC(C)C)C(=O)O` (stereo not drawn): the reporter increase was -0.85%.

Consider `CCCCCOC(=O)NCCOC(=O)Nc1ccc(C(=O)OCC)cc1`, for which the reporter increase is 3.09%. The value for `O=C(COC(=O)c1ccc(F)cc1F)Nc1ncccn1` was 0.53%; that for `Cc1[nH]n(C)c(=O)c1N=Nc1ccc(S(C)(=O)=O)cc1` was 1.89%; that for `O=C(Nc1cccc2ncccc12)C(Cl)(Cl)Cl` was 9.1% (active). The value for `Nc1nc(NC(=O)/C=C/c2ccc(F)cc2)nn1-c1ccccc1` was -3.61%; that for `O=C(NCc1cccs1)c1ccc(Br)o1` was -0.94%; that for `Cn1c(NN)nc2sc3c(c2c1=O)CCC3` was 11.1% (active). As for `O=C(CCl)Nc1cccc(CP(=O)(c2ccccc2)c2ccccc2)c1`, the figure is 1.71%.
